Assay results: PubChem BioAssay AID485364 (National Center for Advancing Translational Sciences (NCATS), 2010)
About 11,000 (3.1%) of roughly 360,000 compounds were called active. Another 4% or so got no clear call; they are omitted. The entries come from a sample that favours actives as a whole. A number with no mark means an inactive call. Calls follow the shape of the dose curve; as a rule, active = well fitted inhibition curve with a large enough effect; inconclusive = small, poorly fitted or top-dose-only effect; inactive = no such curve, though single readings can be large or run the other way.

Biological target: Schistosoma mansoni thioredoxin glutathione reductase (TGR) (UniProt Q962Y6)
Assay: qHTS Assay for the Inhibitors of Schistosoma Mansoni Peroxiredoxins; also: nearly all actives have a fitted effect of over 60% in size
Conditions: purified TGR, DTNB reduction, TNB absorbance 405 nm; series mostly up to 114 µM; activity change, negative = inhibition: at the top concentration
Summary of the method: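 TGR 20 nM + NADPH 100 uM (dispensed conc.), cpd preinc 15 min RT; start with NADPH (500 uM addition) then DTNB (15 mM addition). Kinetic TNB absorbance, 405 nm filter. Four-parameter Hill fit across titration.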
% is scaled to controls: 0 for no effect and ±100 for the full control effect; potency is read from the fitted curve at half-maximal effect.

| SMILES | activity change, negative = inhibition | Potency |
| --- | --- | --- |
| Cc1ccc(-n2nnnc2CNC(=O)c2ccccc2C)cc1C | 13% | – |
| O=C(CSc1ccc(-c2ccco2)nn1)Nc1cccc(F)c1 | – | 10 µM (active) |
| Cc1cccc2c(=O)cc(CSc3ccccc3NC(=O)C(C)C)[nH]c12 | 4.74% | – |
| CCOc1ccc(C2CC(=O)c3c([nH]c(C(=O)OCc4ccccc4)c3C)C2)cc1 (centres undefined) | 0.0883% | – |
| COc1ccc(N2CCN(C(c3cc4ccc(C)cc4[nH]c3=O)c3nnnn3C3CCCC3)CC2)cc1 (centres undefined) | -25.8% | – |
| Cc1ccc(N2CC(c3nnc(Cc4ccccc4Cl)o3)CC2=O)cc1 (centres undefined) | 12% | – |
| COc1ccc(CCN2C(=O)c3oc4cc(C)cc(C)c4c(=O)c3C2c2ccccc2F)cc1OC (centres undefined) | -9.97% | – |
| CCn1c(SCC(=O)Nc2cc(C)ccc2C)nnc1-c1cnccn1 | 8.8% | – |
| COc1ccc(Cl)cc1S(=O)(=O)N1CCN(CC(=O)C(C)(C)C)CC1 | -27.4% | – |
| CCOc1cccc2c1N[C@@H](c1ccc(C(=O)O)cc1)[C@H]1CC=C[C@@H]21 | – | 7.08 µM (active) |
| COc1ccc(CCNC2=CC(=O)CC(C)(C)C2)cc1 | 2% | – |
| COc1ccc(S(=O)(=O)Nc2ccc3oc(C)c(C(C)=O)c3c2)cc1 | -27.8% | – |
| COc1ccc(-c2nc(CS(=O)(=O)CC(=O)NCc3cccc(Br)c3)c(C)o2)cc1 | -14.1% | – |
| O=C(NCC(c1ccc2c(c1)OCO2)N1CCN(c2ccccc2)CC1)C(=O)Nc1ccccc1F (centres undefined) | 5.99% | – |
| NS(=O)(=O)c1ccc(NC(=S)Nc2ccc(Br)c(Cl)c2)cc1 | -19.3% | – |
| CCOC(=O)c1cc2c(=O)n3ccccc3nc2n(CCCOC)c1=NC(=O)C(C)(C)Oc1ccc(Cl)cc1 | 9.19% | – |
| COc1ccc(CC(=O)Nc2ccc(-c3nc4ccccc4s3)c(C)c2)cc1 | 6.41% | – |
| O=C(Nc1c(C(=O)N2CCN(c3ccc(F)cc3)CC2)oc2ccccc12)c1ccco1 | -0.224% | – |
| COc1ccccc1/C=C/C(=O)NC(=S)N1CCOCC1 | -5.17% | – |
| Cc1ccc(-n2ncc(C(=O)N(C)Cc3ccccc3)c2-n2cccc2)cc1 | 2.53% | – |
| Cc1cc(OCC(=O)NCC2(N(C)C)CCCCC2)cc(C)c1Cl | 0.106% | – |
| Cc1c(-c2ccccc2)nc(N)c(C#N)c1-c1cccs1 | 3.35% | – |

| SMILES | activity change, negative = inhibition | Potency |
| --- | --- | --- |
| CS(=O)(=O)n1nc(-c2ccccc2)nc1NCc1ccco1 | – | 44.7 µM (active) |
| CC[N+](C)(CC)CCC[n+]1c(-c2ccccc2)c2cc(N)ccc2c2ccc(N)cc21 | – | 39.8 µM (active) |
| C#CC(CCN1CCCCC1)(OC)c1ccccc1 (centres undefined) | 9.25% | – |
| Cc1[nH][nH]c(=O)c1C(c1ccc(-c2ccc(Cl)cc2)o1)c1c(C)[nH][nH]c1=O | – | 25.1 µM (active) |
| COc1ccc(NS(=O)(=O)c2ccc3oc(SCC(N)=O)nc3c2)cc1 | -0.717% | – |
| CCc1cccc(C)c1NC(=O)COC(=O)CNC(=O)c1cccs1 | -1.2% | – |
| Cc1ccc(OCC(=O)OCc2cc(=O)n3nc(C4CC4)sc3n2)cc1 | -6.56% | – |
| CC(NC(=O)CSc1nc2c(cc1C#N)CN(C)CC2)c1ccccc1 (centres undefined) | 0% | – |
| COc1ccc(Cl)cc1S(=O)(=O)N1CCC(c2ccncc2)CC1 | -0.887% | – |
| C/C=C(/C)C(=O)Nc1cccc(C2=NOC3(C2)C[C@@H](C(N)=O)N(C(=O)C2(C)CC2)C3)c1 (some centres undefined) | -18.8% | – |
| COc1cccc(-c2nc(S(=O)(=O)c3ccc(C)cc3)c(NCc3ccccc3)o2)c1 | – | 44.7 µM (active) |
| CC(=O)c1ccc(OC(NC(=O)Cc2ccccc2)C(Cl)(Cl)Cl)cc1 (centres undefined) | – | 22.4 µM (active) |
| CC(C)CNC(=S)NC(=O)c1ccc(Cl)cc1 | – | 50.1 µM (active) |
| O=C(CCc1nnc(Cc2ccc3c(c2)OCO3)o1)NCCc1ccccc1Cl | – | 31.6 µM (active) |
| Cc1ccccc1C(CC(=O)c1cccs1)C(C#N)C#N (centres undefined) | – | 3.16 µM (active) |
| COC(=O)c1c(NC(=O)c2ccc(Cl)c(Cl)c2)sc2c1CCCC2 | -1.51% | – |
| Nn1c(SCC(=O)Nc2nccs2)nnc1-c1ccco1 | -2.49% | – |
| Cc1c(NC(=O)Nc2ccc(F)c(Cl)c2)c(=O)n(-c2ccccc2)n1C | 5.55% | – |
| COc1cc(-n2c(C)nc3cc(C(=O)NCc4ccco4)ccc32)cc(OC)c1OC | 0.602% | – |
| CCCc1[nH]nc2c1C(c1ccc(Br)s1)C(C#N)=C(N)O2 (centres undefined) | -35.1% | – |
| CCOc1ccccc1NC(=O)CCc1nnc2ccc(NCc3ccco3)nn12 | -19.5% | – |
| COCC(C)n1c(C)cc(C(=O)COc2ccc(C)nc2[N+](=O)[O-])c1C (centres undefined) | 59.1% | – |

| SMILES | activity change, negative = inhibition | Potency |
| --- | --- | --- |
| Cc1cc(OCC(=O)Nc2ncn[nH]2)c(C)c(C)c1Br | 5.33% | – |
| O=C(c1ccc2c(c1)N(Cc1ccccc1)C(=O)c1ccccc1S2(=O)=O)N1CCCC1 | 0.183% | – |
| CCC/C=C(\CCC)C(NC(=O)Cc1ccccc1)c1ccc(C(=O)OC)cc1 (centres undefined) | -12.9% | – |
| CCCN(CCC)C(=O)C(Cc1ccccc1)NS(=O)(=O)c1ccc2c(c1)c(=O)n(C)c(=O)n2C (centres undefined) | -10.4% | – |
| CN1C(=O)/C(=N/OC(=O)c2ccccc2Br)c2ccccc21 | – | 12.6 µM (active) |
| CCN1CC(CN(C)Cc2nc(-c3ccc(Cl)cc3)no2)CC1=O (centres undefined) | -4.79% | – |
| CCCCN(C)CCCNC(=O)CN1N=C(c2ccc(OC)cc2)CCC1=O | 2.84% | – |
| N#Cc1c(N)n(CCOC(=O)c2ccc(Cl)cc2)c2nc3ccccc3nc12 | 3.75% | – |
| Cc1ccc(C)c(Cn2c(CCCNC(=O)C3CCCCC3)nc3ccccc32)c1 | 19% | – |
| Cc1ccc(NC(=O)Nc2ccc3oc(C)nc3c2)cc1 | -5.55% | – |
| COc1ccccc1CNC(=O)CS(=O)(=O)c1cccc2nsnc12 | -0.613% | – |
| COc1ccc(N(C)C(=O)C2CCN(S(=O)(=O)c3cc(Br)cc4c3N(C(C)=O)CC4)CC2)cc1 | 4.51% | – |
| O=C(c1ccc(C(F)(F)F)cc1)N1CCC(c2nc(-c3ccc(S(=O)(=O)N4CCCC4)cc3)no2)CC1 | -0.916% | – |
| O=C(NC(=S)Nc1cccc2c(O)cccc12)c1cccc(Br)c1 | -23.3% | – |
| Cc1ccc(S(=O)(=O)N2CCC(C(=O)Nc3cc(C)ccc3C)CC2)cc1 | 21.4% | – |
| Cc1cc(NC(=O)CC(C)C)cc(-c2nc3ncccc3o2)c1O | 1.96% | – |
| Cn1c(=O)c(=O)n(C)c2cc(NC(=O)c3ccccc3Br)ccc21 | 0.681% | – |
| COc1ccc(/C=C/C(=O)NC(=S)N2CCCC(C(N)=O)C2)cc1 (centres undefined) | 3.32% | – |
| Cc1cc(C(=O)NNC(=S)Nc2ccccc2C)cs1 | 2.83% | – |
| CN1CCc2nc(SC(C(=O)O)c3ccccc3)c(C#N)c(-c3cccs3)c2C1 (centres undefined) | – | 39.8 µM (active) |
